# In PubChem BioAssay (NCI):
# The panel holds about 83,000 compounds, 20% with a hit somewhere; the sample as a whole holds those more often.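 48-hour exposure, single concentration, 96-well plates; percent growth endpoint where 0 means no net growth. Active: below 10.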 Values without a mark were called inactive. Activity calls are given as the source filed them.
# Tested on: CAKI-1 renal
# Experiment: NCI-60 one-dose screen, 48 h (100 = growth as untreated, 0 = no growth, -100 = all killed)
# Conditions: 10 µM unless noted
row,SMILES,growth
1,CN1C(=O)N(C)C2C1NN=c1s/c(=C\c3ccccc3)c(=O)n12 (stereo unspecified),33.5%
2,CCn1c(C)nc2cc(C(N)=O)ccc21,143%
3,Cc1ccc(/C=C/c2c(C(=O)/C=C/c3ccc(Cl)cc3)c(C)nc3ccccc23)cc1,-4.17% (active)
4,COc1ccc2[nH]c(O)c(/C=c3/cc4c(c(-c5ccc(F)c(OC)c5)n3)=Nc3ccccc3-4)c2c1,88.3%
5,O=C(Cc1ccc(F)c(F)c1)Nc1cc(C2(C(F)(F)F)CC2)nn1Cc1ccccc1,-18.4% (active)
6,C#CCOc1nc(C)cc(C)c1C#N,90.6%
7,O=C1NC(=Nc2ccc(Cl)cc2)S/C1=C\c1cn(-c2ccccc2)nc1-c1ccccc1,94.7%
8,COc1cccc(-c2nn(-c3ccccc3)cc2-c2ccnc(NCCNC(=O)Nc3cccc(C(F)(F)F)c3)c2)c1,25.7%
9,COc1cc2ncn3c(=O)c4c5c(sc4nc3c2cc1OC)CCCC5,92.5%
10,CCN1C(=O)N(CC)C2Nn3c(s/c(=C4\C(=O)N(C)c5ccccc54)c3=O)=NC21 (stereo unspecified),36%
11,Cc1c(C)c2c(c(C)c1OCC(=O)O)CC[C@@](C)(CCC[C@@H](C)CCC[C@@H](C)CCCC(C)C)O2,7.85% [50 µM] (active)
12,Cc1occc1-c1n[nH]c(=S)n1N1C(=O)CSC1=S,85.4%
13,c1ccc(-c2nc([P+](c3ccccc3)(c3ccccc3)c3ccccc3)c(N3CCOCC3)o2)cc1,50.9%
14,Cc1cccc(Cc2cnc(NC(=O)/C=C/c3ccco3)s2)c1,30.4%
15,COC1=CC(=O)C[C@@H](C)[C@]12Oc1c(Cl)c(OC)cc(OC)c1C2=O,82.1%
16,CC1=C(SCCC(=O)OC(C[Se]C2=C(C)C(=O)c3ccccc3C2=O)C(=O)NCCCCCC(=O)OCc2ccccc2)C(=O)c2ccccc2C1=O (stereo unspecified),90.8%
17,O=c1c2c3c(sc2nc(N/N=C/c2ccc(Br)cc2)n1Cc1ccccc1)CCCC3,62%
18,CC(=O)O[C@]1(C(C)=O)CCC2C3C[C@H](C)C4=CC(=O)CC[C@]4(C)C3CC[C@@]21C (stereo partly specified),73.8%

row,SMILES,growth
1,Nc1ccc2c(c1)c(N)nn2C(=O)Nc1ccc(Cc2ccccc2)cc1,38.9%
2,Cc1cc(NCc2cc(Nc3ccnc4cc(Cl)ccc34)ccc2F)nc(N2CCSCC2)n1,60.9%
3,CN(C)CCC=C1c2ccccc2C(C)(C)c2ccccc21,91.2%
4,COc1ccc(NC(=O)CSc2nc(C)c(C(C)=O)n2-c2ccc([N+](=O)[O-])cc2)cc1,99.6%
5,COC(=O)c1c2c(c(C)[n+]([O-])c1C)C(=O)C(NCc1ccc(F)cc1)=CC2=O,50.7%
6,Cc1c(C(=O)NC(Cc2ccccc2)C(O)C(=O)NCc2ccc(F)cc2)[nH]c2ccccc2c1=O (stereo unspecified),102%
7,COC1=C(OC)C(=O)C(OC)=C(OC)C1=O,98.9%
8,CCN(CC)Cc1cccc(C(=O)OC)c1,97.2%
9,C[C@H](NC(=O)[C@@H]1CSSC[C@@H](NC(=O)c2nc3ccccc3cc2O)C(=O)NCC(=O)N1C)c1ccccc1,83.2%
10,O=c1ssc(Cl)c1-c1ccccc1,90.5%
11,O=S(=O)(NCCCNc1cc(-c2c(-c3cccc(O)c3)nc3sccn23)ccn1)c1cccc(Cl)c1,43%
12,CCOC(=O)/C=C/c1cc2cc(-c3csc4ccccc34)ccc2[nH]1,69.4%
13,Cn1cc(-c2csc(-c3ccccc3)n2)c2cccnc21,-32.4% [100 µM] (active)
14,O=c1[nH]nc(-c2ccccc2)c2c(-c3ccccc3)onc12,28.7%
15,Cc1ccccc1NC(=O)N/C(N)=N/c1nc(-c2cccc([N+](=O)[O-])c2)cs1,26.4%
16,COc1cc2c(cc1-c1c(C)noc1C)ncc1nc(C3CCC(F)(F)CC3)n(C3CCC(OC(F)F)CC3)c12 (stereo unspecified),52.1%
17,N#C/C(=C\c1ccc(Br)cc1)n1nnc2cc(F)c(F)cc21,22.9%
18,CSc1n(Cc2ccc3ccccc3c2)c(C)c[n+]1Cc1ccc2ccccc2c1,-22.8% (active)
